High-throughput results from PubChem.
In the library only some 7.4% were active in any assay of this set; here they are far more common.
ERK AVP inh – qHTS Assay for Inhibitors of the ERK Signaling Pathway using a Homogeneous Screening Assay; HEK293-V1b, vasopressin-stimulated pERK AlphaScreen; hit rate 0.99% among 72,000; Potency, µM (titrated, usually from 57.5 µM), without a hit: at the top dose activity, negative = inhibition, actives largely listed as inhibitors; AID 995, 2007; note: % is set by controls: 0 for no effect and ±100 for the full control effect; nearly all actives have a fitted effect of over 55% in size
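qHTS, compounds titrated on V1b-expressing HEK293 cells. Preincubation 30 min at 37C, vasopressin 25 nM for 5 min, lysis 10 min, bead incubation 5 hr at room temperature.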
Tau fil binding – qHTS Assay for Tau Filament Binding | Microtubule-associated protein tau (Homo sapiens), P10636 | recombinant tau filaments, thioflavin S fluorescence, 15 h; filaments grown with octadecylsulfate alongside compound | Potency, µM (top dose mostly 57.1 µM), for inactives: top-dose activity change, negative = inhibition | hit rate 2% among 71,000 | AID 596, 2007;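 note: % is set by controls: 0 for no effect and ±100 for the full control effect; actives lower thioflavin S fluorescence by blocking filaments or displacing dye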
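Read-out: ThS fluorescence, 450 nm excitation/510 nm emission; lower signal marks blocked filament formation or displaced dye. Tau at 1 uM with 30 uM ODS, 10 uM ThS, 5 mM DTT, 100 mM NaCl, 10 mM HEPES pH 7.4; 15 h, 37 C.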
CRE Fsk mod – Cell signaling CRE-BLA (Fsk stim); CHO CRE-bla reporter (cAMP response element driving beta-lactamase), forskolin EC10, beta-lactamase ratio; Potency, µM (doses to about 38.2 µM), for inactives: at the top dose activity change, negative = inhibition, most hits filed as activators; hit rate 2.5% among 71,000; active = well fitted activation curve with a large enough effect in the signal ratio, with a control signal flat, not every such curve was filed as active; inconclusive = small, poorly fitted or top-dose-only effect, or effect the other way, or a change in a side signal; the % refers to the signal ratio; note: % of control where 0% means no effect
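Forskolin analogue NKH 477 at EC10 stimulated CRE-driven beta-lactamase in CHO cells alongside compound dilution series. Beta-lactamase was measured with CCF4, excitation 405 nm, emission ratio 460/530 nm.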
HEK293 cAMP cs – qHTS Assay for Agonists of the Thyroid Stimulating Hormone Receptor: Activators of Intracellular cAMP Concentrations in Parental HEK 293. parental HEK293 CNG cAMP sensor, membrane potential fluorescence. Potency, µM (highest dose often 57.1 µM), without a hit: top-dose activation, most hits filed as activators. hit rate 2.5% among 73,000. AID 938, 2007; note: % of control where 0% means no effect; nearly all actives have a fitted effect of over 55% in size
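Counterscreen for endogenous-receptor signalling: CNG-channel HEK 293 cells report cAMP rise by membrane depolarization. After 60 min dye equilibration with 100 uM RO 20-1724, compounds incubated 30 min before bottom-read fluorescence at 590 nm.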
TSHR ag – qHTS Assay for Agonists of the Thyroid Stimulating Hormone Receptor; Thyrotropin receptor (Homo sapiens), P16473; hit rate 0.48% among 73,000; AID 926, 2007; HEK293-CNG-TSHR cells (CNG channel as cAMP sensor), membrane potential dye, cAMP; Potency, µM (doses to about 57.1 µM), inactives show at the top dose activation, hits mostly activators; active = well fitted activation curve with a large enough effect in the main read-out, with a control signal flat, not every such curve was filed as active; inconclusive = small, poorly fitted or top-dose-only effect, or a change in a side signal; inactive = no such curve, though single readings can be large or run the other way; % of control where 0% means no effect;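 note: the control signal comes from parental cells without the receptor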
Target sequence (P16473 whole entry, looked up): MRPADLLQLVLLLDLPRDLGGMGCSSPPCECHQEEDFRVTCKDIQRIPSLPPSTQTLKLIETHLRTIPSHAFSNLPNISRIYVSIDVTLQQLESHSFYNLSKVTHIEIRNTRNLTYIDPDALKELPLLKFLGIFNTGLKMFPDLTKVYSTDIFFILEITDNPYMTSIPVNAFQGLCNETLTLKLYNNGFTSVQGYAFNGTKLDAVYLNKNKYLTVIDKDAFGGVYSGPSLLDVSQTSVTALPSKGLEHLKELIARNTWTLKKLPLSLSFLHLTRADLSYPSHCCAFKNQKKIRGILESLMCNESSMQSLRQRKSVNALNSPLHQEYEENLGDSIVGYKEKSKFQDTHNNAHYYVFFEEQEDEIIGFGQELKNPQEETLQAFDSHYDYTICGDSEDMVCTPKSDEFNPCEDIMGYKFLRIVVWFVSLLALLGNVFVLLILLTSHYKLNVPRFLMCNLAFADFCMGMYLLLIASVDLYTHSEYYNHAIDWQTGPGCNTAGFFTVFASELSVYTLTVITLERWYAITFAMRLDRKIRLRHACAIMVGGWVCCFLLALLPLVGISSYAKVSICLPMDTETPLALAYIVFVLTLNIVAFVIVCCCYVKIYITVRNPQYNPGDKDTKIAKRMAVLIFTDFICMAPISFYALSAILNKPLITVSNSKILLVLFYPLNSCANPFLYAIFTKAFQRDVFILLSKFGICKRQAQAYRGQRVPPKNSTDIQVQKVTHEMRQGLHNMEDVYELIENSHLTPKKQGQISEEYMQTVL
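HEK 293 cells stably expressing TSHR and a cAMP-gated CNG channel; parental CNG-only cells as counterscreen. Cells preloaded 60 min with membrane potential dye plus 100 uM RO 20-1724, then compound 30 min; fluorescence read at 590 nm.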
Numbers without * were called inactive; i = inactive; u = inconclusive; x = no result shown; [ ] = remark or other dose. Unless noted, calls come from the whole dose curve; as a rule, active = well fitted curve in the direction sought with a large enough effect; inconclusive = small, poorly fitted or top-dose-only effect, or another doubt; inactive = no such curve, though single readings can be large; an effect the other way counts as inactive or inconclusive. Potency is the fitted concentration of half-maximal effect.

SMILES	ERK AVP inh	Tau fil binding	CRE Fsk mod	HEK293 cAMP cs	TSHR ag
O=c1c(-c2nc3ccccc3o2)c2oc3ccccc3n2c2ccccc12	-6%	12%	4µM*	-20%	-15%
COc1ccc(NCc2nnc(SCC(=O)Nc3cc(C)cc(C)c3)o2)cc1	-7%	-9%	-6%	-11%	-12%
CCc1nnc(NC(=O)CSc2nnc(-c3ccccc3OC)n2-c2ccccc2)s1	-18%	6%	7%	10µM*	u
CC(C)OCCCn1c(-c2ccco2)nc2nc3ccccc3nc21	-26%	16µM*	7.9µM*	10%	9%
O=C(COc1ccccc1)N(Cc1ccco1)c1ccc(O)cc1	-26%	4%	-15%	22%	20µM*
CCCC(=O)Nc1ncnc2c1ncn2C1OC2COP(=O)(O)OC2C1OC(=O)CCC (configuration not stated)	-7%	x	x	x	x
COc1ccc(OCCSc2nnc3sc4ccccc4n23)cc1	29%	14%	0.5µM*	22%	16%[11.4 µM]
COc1cc(C2c3cc4c(cc3C(OC3OC5COC(C)O[C@@H]5C(O)C3O)C3COC(=O)C23)OCO4)cc(OC)c1O (some centres not stated)	14%	x	x	x	x
Cc1ccc(S(=O)(=O)n2c3ccccc3c3nnc(C(=O)c4ccccc4)nc32)cc1	11%[11.5 µM]	x	x	-10%[11.4 µM]	-16%[11.4 µM]
c1ccc(CNc2nc3ccccc3n3cnnc23)nc1	-20%	-13%	13µM*	4%	-6%
Cc1nn(-c2ccc(F)cc2)c2sc(C(=O)N3CCCCCC3)cc12	21%	8%	1µM*	24%	x
COc1ccc(-c2noc(C3CCCN(C(=O)c4ccccc4OC)C3)n2)cc1OC (configuration not stated)	-10%	3%	9%	u	u
COc1ccc(Cn2nnnc2CN(Cc2cc3cc(C)ccc3[nH]c2=O)C2CCCC2)cc1	-15%	-2%	3%	25µM*	u
Cc1c2cc[n+](CCN3CCCCC3)cc2c(C)c2c1[nH]c1ccc(O)cc12	-2%[11.5 µM]	4µM*	-4%[7.6 µM]	11%[11.4 µM]	-1%[11.4 µM]
CN(C)c1ccc(Nc2nc(-c3cccnc3)cs2)cc1	u	2.5µM*	u	-15%[11.4 µM]	10%[11.4 µM]
C[C@]12CC[C@H]3c4ccc(O)cc4CC[C@@H]3[C@H]1CC[C@@H]2OC(=O)CCc1ccccc1	10%[11.5 µM]	-2%[11.4 µM]	4%[7.6 µM]	5%[11.4 µM]	0%[11.4 µM]
CCn1c(=O)cc(SCC(=O)N2CCN(c3ccccc3OC)CC2)c2ccccc21	25µM*	20%	u	14%	11%
Cc1nnc(C)c2c(C)n(-c3ccc(Br)cc3)c(C)c12	5%	1%	-1%	4µM*	u
CN1CC[C@@]2(CCN3CCc4c(oc5ccccc45)[C@@H]3C2)N(C)C1=O	4%	5%	-5%	10%	5%
CCN1CCC[C@@H]1CNC(=O)c1c(O)c(Cl)cc(Cl)c1OC	-2%	-8%	-3%	-6%	5%
COc1ccc(CNc2cc(C)nc3ncnn23)c(OC)c1	-7%	-4%	25%	4µM*	u
CCCn1c(=O)c2ccccc2n2c(SCC(=O)NCc3cccs3)nnc12	u	-2%	9%	20µM*	u
CSc1ccc(C2C(C#N)=C(N)Oc3c2ccc(=O)c2c(C)oc(C)c32)cc1 (configuration not stated)	u	50%	-16%	0%	6%[11.4 µM]
Cc1cccc(CSC2=NCCN2C(=O)c2ccc(Br)o2)c1	22%	4%	u	32µM*	u
c1cncc(C2Nc3ccccc3-c3nc4ccccc4n32)c1 (configuration not stated)	-4%	11%	u	4%	28%
SMILES	ERK AVP inh	Tau fil binding	CRE Fsk mod	HEK293 cAMP cs	TSHR ag
C[C@@H]1Cc2ccccc2N1NC(=O)c1ccc(Cl)c(S(N)=O)c1 (some centres not stated)	-8%[25.7 µM]	17%[25.6 µM]	-7%[17.1 µM]	-2%[25.6 µM]	-13%[25.6 µM]
COCCn1c(SCc2csc(-c3ccccc3)n2)nc2ccccc21	25µM*	4%	2.5µM*	32µM*	u
O=C(Nc1cnccn1)c1cccc(C(F)(F)F)c1	-14%	-14%	-2%	20µM*	u
CC[C@H](C(=O)c1cccs1)C(O)(C(F)(F)F)C(F)(F)F	-10%[11.5 µM]	-11%[11.4 µM]	-1%[7.6 µM]	-4%[11.4 µM]	x
Brc1ccccc1C1=Nn2c(nnc2-c2ccccc2)SC1	-15%	-5%	-3%	u	u
CSc1ncnc2c1ncn2CC(=O)[C@H]1CC[C@H]2[C@H]3CCC4=CC(=O)CC[C@@]4(C)[C@@H]3CC[C@@]12C	4µM*	64%[11.4 µM]	u	1%[11.4 µM]	10%[11.4 µM]
COc1ccc(-c2cc3nc(C)cc(NCCO)n3n2)cc1	-6%	1%	u	11%	-2%
N#Cc1c(SCC(N)=O)nc2c(c1-c1ccc(O)cc1)CCCC2	-25%	48%	u	8%	25%
O=C1C2=CC[C@H]3C(=O)N(C4CCCCC4)C(=O)[C@@H]3[C@@H]2[C@H](O)[C@@H]2O[C@H]12	-6%[11.5 µM]	x	x	4%[11.4 µM]	5%[11.4 µM]
O=C(Nc1ccc2c(c1)OCCO2)c1ccc2nccnc2c1	-5%	-5%	4%	-15%	-2%
CC(=O)OCCN(Cc1ccccc1)Cc1ccc2c(c1)OCO2	-28%	-18%	17%	29%	25µM*
c1ccc(-c2csc(N3CCN(c4ccccn4)CC3)n2)cc1	16µM*	26%	-9%	12%	16%
CC(Cc1ccc(O)c(O)c1)(NN)C(=O)O (configuration not stated)	4%	x	x	x	x
O=C(Nc1ccc2c(c1)OCO2)C1(S(=O)(=O)c2ccc(Cl)cc2)CC1	19%	16µM*	-18%	-2%	2%
Cc1ccc(C(=O)CSc2nnc(CNc3nc(-c4ccccc4)cs3)n2C)cc1	13µM*	14%	u	15%	24%
CCOC(=O)c1c(C)oc2ccc(O)c(CN3CCCCC3)c12	-24%	5%	u	16µM*	u
Cc1cc(NC(=O)Cc2cccs2)no1	-21%	16µM*	-10%	0%	-12%
O=c1c(-c2ccc(F)cc2)nc2cnc(Oc3ccccc3)nc2n1C[C@H]1CCCO1	-18%	20µM*	u	20%	-3%
OCc1cn(-c2ccccc2)nc1-c1ccc2c(c1)OCCO2	25µM*	3%	-2%	-9%	-5%
